Data from the supplement of paper PMC8728848.
This is one part of a sample in which the strongest signals are shown more often than they occur.

What was measured:
Experiment in all cases: glycan array binding signal (z-score within array); higher = stronger binding
Conditions in all cases: glycan notation: IUPAC condensed, linker removed
Gal6S(b1-4)GlcNAc6S = biological target: Gal6S(b1-4)GlcNAc6S
Outline: (§1)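 The binding signal is a Z-score computed within each array. Data were drawn from 3228 arrays in the Consortium for Functional Glycomics database, restricted to those with a known protein sequence. Scores were averaged over arrays of the same protein sequence at different concentrations or buffers, and over linkers, and negative values can be taken as non-binding.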

[1] = biological target: GalNAc(a1-3)GalNAc(b1-3)Gal(a1-4)Gal(b1-4)Glc
Outline: as §1

GalNAc(b1-4)GlcNAc = biological target: GalNAc(b1-4)GlcNAc
Outline: as §1

[2] = biological target: Glc(a1-6)Glc(a1-6)Glc(a1-6)Glc
Outline: as §1

[3] = biological target: GlcNAc(b1-2)[GlcNAc(b1-4)]Man(a1-3)[GlcNAc(b1-2)Man(a1-6)]Man(b1-4)GlcNAc(b1-4)GlcNAc
Outline: as §1

[4] = biological target: GlcNAc(b1-3)Gal(b1-4)GlcNAc(b1-2)Man(a1-3)[GlcNAc(b1-3)Gal(b1-4)GlcNAc(b1-2)Man(a1-6)]Man(b1-4)GlcNAc(b1-4)[Fuc(a1-6)]GlcNAc
Outline: as §1

[5] = biological target: GlcNAc(b1-3)Gal(b1-4)GlcNAc(b1-3)Gal(b1-4)GlcNAc(b1-2)Man(a1-3)[GlcNAc(b1-3)Gal(b1-4)GlcNAc(b1-3)Gal(b1-4)GlcNAc(b1-2)Man(a1-6)]Man(b1-4)GlcNAc(b1-4)[Fuc(a1-6)]GlcNAc
Outline: as §1

[6] = biological target: GlcNAc(b1-3)Gal(b1-4)GlcNAc(b1-3)Gal(b1-4)GlcNAc(b1-2)[GlcNAc(b1-3)Gal(b1-4)GlcNAc(b1-3)Gal(b1-4)GlcNAc(b1-6)]Man(a1-6)[GlcNAc(b1-3)Gal(b1-4)GlcNAc(b1-3)Gal(b1-4)GlcNAc(b1-2)Man(a1-3)]Man(b1-4)GlcNAc(b1-4)[Fuc(a1-6)]GlcNAc
Outline: as §1

GlcNAc(b1-3)GalNAc = biological target: GlcNAc(b1-3)GalNAc
Outline: as §1

Kdn(a2-3)Gal(b1-4)Glc = biological target: Kdn(a2-3)Gal(b1-4)Glc
Outline: as §1

[7] = biological target: Man(a1-2)Man(a1-3)[Man(a1-2)Man(a1-6)]Man(a1-6)[Man(a1-2)Man(a1-2)Man(a1-3)]Man
Outline: as §1

[8] = biological target: Man(a1-3)[Man(a1-6)]Man(a1-6)[Man(a1-2)Man(a1-3)]Man(b1-4)GlcNAc(b1-4)GlcNAc
Outline: as §1

[9] = biological target: Man(a1-3)[Man(a1-6)]Man(a1-6)[Man(a1-3)]Man
Outline: as §1

[10] = biological target: Neu5Ac(a2-3)Gal(b1-3)GalNAc(b1-4)[Neu5Ac(a2-3)]Gal(b1-4)Glc
Outline: as §1

[11] = biological target: Neu5Ac(a2-3)Gal(b1-3)GalNAc6S
Outline: as §1

[12] = biological target: Neu5Ac(a2-3)Gal(b1-3)[Fuc(a1-4)]GlcNAc
Outline: as §1

[13] = biological target: Neu5Ac(a2-3)Gal(b1-4)GlcNAc(b1-2)Man(a1-3)[Neu5Ac(a2-3)Gal(b1-4)GlcNAc(b1-2)Man(a1-6)]Man(b1-4)GlcNAc(b1-4)GlcNAc
Outline: as §1

[14] = biological target: Neu5Ac(a2-3)Gal(b1-4)GlcNAc(b1-2)[Neu5Ac(a2-3)Gal(b1-4)GlcNAc(b1-4)]Man(a1-3)[GlcNAc(b1-4)][Neu5Ac(a2-3)Gal(b1-4)GlcNAc(b1-4)Man(a1-6)]Man(b1-4)GlcNAc(b1-4)GlcNAc
Outline: as §1

[15] = biological target: Neu5Ac(a2-3)Gal(b1-4)[Fuc(a1-3)]GlcNAc(b1-3)Gal(b1-4)GlcNAc
Outline: as §1

[16] = biological target: Neu5Ac(a2-3)[GalNAc(b1-4)]Gal(b1-4)GlcNAc
Outline: as §1

[17] = biological target: Neu5Ac(a2-6)Gal(b1-4)GlcNAc(b1-6)[Gal(b1-3)GlcNAc(b1-3)]Gal(b1-4)Glc
Outline: as §1

[18] = biological target: Neu5Ac(a2-8)Neu5Ac(a2-3)[GalNAc(b1-4)]Gal(b1-4)Glc
Outline: as §1

[19] = biological target: Neu5Ac9Ac(a2-3)Gal(b1-4)GlcNAc
Outline: as §1

[20] = biological target: Neu5Ac9Ac(a2-6)Gal(b1-4)GlcNAc
Outline: as §1

[21] = biological target: Neu5Gc(a2-3)Gal(b1-4)GlcNAc
Outline: as §1

[22] = biological target: Neu5Gc(a2-8)Neu5Gc(a2-3)Gal(b1-4)GlcNAc
Outline: as §1

[23] = biological target: Neu5Gc(b2-6)Gal(b1-4)GlcNAc
Outline: as §1

B1: Epa23 (Candida glabrata) (protein)
chain: MGSSHHHHHHSSGLVPRGSHMIPNPFEGTINNFPSGCSPNHGLYNRGLTMELYNYSYIHPQSIQSYFNTSTLKKMEKGQCWDPSYLDVNYPRTGYKTHNRFAKVNGIDGILDFEFNPTRSCVPSKGQLPQNYNYPLQFTLSNFTMLLYGYFKPKVTAKHTFTIFADDLLFLNFGAGNAFDCCQQQDTIDDFGNYQAYALWGSDTQQNTLTVNLDANIYYPIRMFYNNRDFKGALNMYFTTDESNTKINDFSGYLFNIPDSSEGCPAHISYETECGNVSG
- glycan array binding signal (z-score) (Gal6S(b1-4)GlcNAc6S): 13.5
- glycan array binding signal (z-score) [1]: -0.137
- glycan array binding signal (z-score) (GalNAc(b1-4)GlcNAc): -0.168
- glycan array binding signal (z-score) [2]: -0.278
- glycan array binding signal (z-score) [3]: -0.21
- glycan array binding signal (z-score) [4]: -0.199
- glycan array binding signal (z-score) [5]: -0.176
- glycan array binding signal (z-score) [6]: -0.093
- glycan array binding signal (z-score) (GlcNAc(b1-3)GalNAc): -0.243
- glycan array binding signal (z-score) (Kdn(a2-3)Gal(b1-4)Glc): -0.263
- glycan array binding signal (z-score) [7]: -0.233
- glycan array binding signal (z-score) [8]: -0.22
- glycan array binding signal (z-score) [9]: -0.232
- glycan array binding signal (z-score) [10]: -0.24
- glycan array binding signal (z-score) [11]: -0.246
- glycan array binding signal (z-score) [12]: -0.296
- glycan array binding signal (z-score) [13]: -0.249
- glycan array binding signal (z-score) [14]: -0.243
- glycan array binding signal (z-score) [15]: -0.288
- glycan array binding signal (z-score) [16]: -0.198
- glycan array binding signal (z-score) [17]: -0.13
- glycan array binding signal (z-score) [18]: -0.297
- glycan array binding signal (z-score) [19]: -0.225
- glycan array binding signal (z-score) [20]: -0.239
- glycan array binding signal (z-score) [21]: -0.274
- glycan array binding signal (z-score) [22]: -0.215
- glycan array binding signal (z-score) [23]: -0.194
